In all, about 400,000 compounds went through this assay and about 5,500 (1.4%) were called active. Inconclusive results (about 9%) are left out. This is one part of a sample in which actives are shown more often than they occur. Calls follow the shape of the dose curve; as a rule, active = well fitted cell-killing curve with a large enough effect; inconclusive = small, poorly fitted or top-dose-only effect, or effect the other way; inactive = flat fitted curve, though single readings scatter.
Experiment: qHTS assay for MDR1-selective chemotherapeutics: Primary screen using the parental adenocarcinoma cell KB-3-1; also: nearly all actives have a fitted effect of over 60% in size
Details: KB-3-1 viability, CellTiter-Glo ATP luminescence, 72 h; series mostly up to 46.1 µM; activity change, negative = cytotoxic: at the top concentration
Text: A prime difficulty in effectively treating cancer is the development of cellular resistance to multiple structurally unrelated anticancer drugs, a phenomenon known as multidrug resistance (MDR). […] Numerous strategies to overcome P-gp-mediated MDR have been explored, including the design of drugs that evade recognition and efflux, and development of inhibitors to block efflux and restore drug accumulation. […] An alternative approach is to exploit resistance by identifying drugs that target MDR cells over the non-resistant parental cells from which they were selected. […] The development of MDR1-selective agents represents a new strategy for resolving multidrug resistance, as it remains a long-standing clinical challenge for cancer chemotherapy.
Our goal is to identify compounds that selectively kill P-gp-expressing MDR cells. We will identify MDR1-selective compounds by comparing toxicity of compounds in the screening library against parental, drug-naive (KB-3-1) adenocarcinoma cells as well as their drug-selected MDR sub-line (KB-V1). The differential toxicity of compounds against these two cell lines will be used to identify MDR1-selective compounds, whose cytotoxicity is potentiated, rather than diminished, by P-gp expression. This assay will be utilized to conduct a quantitative high-throughput screen (qHTS) in collaboration with the NIH Chemical Genomics Center to identify selective agents, and probe hits arising from the screen will be validated using secondary assays and characterized through a well-established follow-up research program. This screen was run against the entire NCGC library collection of about 400,000 compounds.
NIH Molecular Libraries Probe Production Network [MLPCN]
NIH Chemical Genomics Center [NCGC]
PI: Michael Gottesman PhD, National Cancer Institute, NIH
Briefly, 5 microL of media containing either KB-3-1 cells (columns 1-2, 4-48) are dispensed into Greiner white, treated solid-bottom 1536-well assay plates (media-only control is added to column 3). Compounds are then transferred via Kalypsys pin tool equipped with 1536-pin array (10 nL slotted pins, V&P Scientific, San Diego, CA). Following addition of compound, the plates are incubated at 37 degrees C for 72 hours. CellTiter-Glo (2.5 µL/well) is then added, and the plates are read in a ViewLux reader (Perkin-Elmer, clear luminescence filter, 1 second exposure, 1x binning) following a 10 minute incubation. All cells are dispensed in DMEM phenol-red free media containing 10% FBS.
Library plates were screened starting from the lowest and proceeding to the highest concentration. Vehicle-only plates, with DMSO being pin-transferred to columns 5-48, will be inserted uniformly at the beginning and the end of each library in order to monitor and record any shifts in the background, which can be affected by reagent dispensers or loss in enzyme activity over time. Screening data will be corrected, normalized, and concentration-effect relationships will be derived by using publicly-available NCGC, NCATS curve fitting algorithms (http://ncgc.nih.gov/pub/openhts).
% is scaled to controls: 0 for no effect and ±100 for the full control effect; potency is read from the fitted curve at half-maximal effect.

SMILES | Potency | activity change, negative = cytotoxic
CCOc1ccc(-c2cc3c(=O)n(CC(=O)NCc4ccc(OC)cc4)ccn3n2)cc1 |  | 0.871% (inactive)
COc1cc(-c2noc(C3CCCN(S(=O)(=O)c4cccc(Cl)c4)C3)n2)cc(OC)c1OC (configuration not stated) |  | 0% (inactive)
Cc1noc(C)c1S(=O)(=O)N(CC(=O)Nc1ccc2c(c1)OCCO2)c1ccc(C(C)C)cc1 |  | -18.5% (inactive)
COCCNc1nc(N)c([N+](=O)[O-])c(N2CCCCCC2)n1 |  | -7.28% (inactive)
COc1ccc(CNC(=O)c2ccc3c(c2)nc2n3CCOC2)c(OC)c1 |  | 8.73% (inactive)
COc1ccc(-c2nn(CC(=O)Nc3ccccc3F)c3c2cnc2ccc(F)cc23)cc1 |  | -5.21% (inactive)
COc1ccc(S(=O)(=O)c2cn(C)c3cc(N4CCCCC4)c(F)cc3c2=O)cc1 |  | 5.2% (inactive)
CCOc1ccc2nc(N3CCCC(C(=O)Nc4cc(C)ccc4C)C3)sc2c1 (configuration not stated) |  | -4.09% (inactive)
CC(C)(O)c1ccccc1CC[C@H](SCC1(CC(=O)O)CC1)c1cccc(/C=C/c2ccc3ccc(Cl)cc3n2)c1 |  | 7.37% (inactive)
Cc1cc2c(cc3c(SCc4cccc(Cl)c4)nnc(C)n32)o1 |  | 3.88% (inactive)
CCC(CC)C(=O)N1CCc2cc(OC)c(OC)cc2C1COc1ccc(F)cc1 (configuration not stated) |  | 15.8% (inactive)
Cc1ccc(S(=O)(=O)C2(S(=O)(=O)c3ccc(C)cc3)CCCC2)cc1 | 6.51 µM (active) | 
CC1CCN(c2nc3ccc(C(=O)N4CCN(c5ccccc5)CC4)cc3s2)CC1 |  | 0% (inactive)
Oc1ccccc1-c1nc(/C=C/c2ccc(F)cc2)no1 |  | -0.486% (inactive)
CCN(CC)CCNC(=O)c1ccc(NS(=O)(=O)c2ccc3c(c2)OCCO3)cc1 |  | 2.07% (inactive)
O=C(CO/N=C/c1ccccc1O)NNC(=O)c1ccccc1Cl |  | -2.68% (inactive)
CCN(CC)CCCNC(=O)c1cc2c(=O)[nH]c3ccc(C)cc3c2s1 |  | -17.6% (inactive)
CCOc1ccc(C(=O)c2cn(Cc3ccc(F)cc3)c3ccc(F)cc3c2=O)cc1 |  | 10.5% (inactive)
CN(C)CCCn1c(N)c(C#N)c2nc(C#N)c(C#N)nc21 | 23.1 µM (active) | 
Cc1ccc2nc(-c3ccco3)c(Cc3cccc(Cl)c3)n2c1 |  | -2.85% (inactive)
CCN(CC)c1ccc(NC(=O)c2ccc(Cl)nc2)cc1 | 5.17 µM (active) | 

SMILES | Potency | activity change, negative = cytotoxic
COc1ccc(-c2nc3ccccc3o2)cc1NC(=O)c1cc([N+](=O)[O-])ccc1N1CCOCC1 |  | 4.59% (inactive)
Fc1ccccc1Cc1ccc(Cl)nn1 |  | 4.26% (inactive)
CCCn1nnc2sc3c(c2c1=O)CCC(C)C3 (configuration not stated) |  | -4.79% (inactive)
CN(C)c1ccc(/C=C2\C=Cc3ccccc32)cc1Br |  | 11% (inactive)
O=c1[nH]c(CCl)nc2cc(-c3ccc(Cl)cc3)sc12 | 9.2 µM (active) | 
COc1cccc(-c2nc(S(=O)(=O)c3ccc(C)cc3)c(NCc3ccccc3)o2)c1 |  | -8.2% (inactive)
O=c1c2ccccc2n(Cc2cccc(Cl)c2)c(=O)n1Cc1ccccc1 |  | -13.5% (inactive)
COc1ccc(NC(C)=O)cc1NC(=O)CN1CCN(c2ccc(F)cc2)CC1 |  | 1.07% (inactive)
CCN(C(=O)CSc1nnc(C)n2c1cc1occc12)c1ccccc1 |  | 12.3% (inactive)
CCOc1ccc(OCC)c(NC(=O)c2cc(C)nc3c2c(C)nn3-c2cccc(Cl)c2C)c1 |  | -0.861% (inactive)
CC(=O)N1CCCc2cc(S(=O)(=O)N3CCC(C(=O)NCc4ccc(C)cc4)CC3)ccc21 |  | -5.07% (inactive)
CCOC(=O)C=Cc1ccc(C(=O)OCC)[nH]1 | 7.31 µM (active) | 
COc1ccc2c(CC(=O)N3CCc4cc(OC)c(OC)cc4C3)coc2c1 |  | -1.95% (inactive)
CC1=C(C(=O)OCC2CCCCC2)C(c2c(F)cccc2Cl)CC(=O)N1 (configuration not stated) |  | 12.9% (inactive)
CO[C@H]1O[C@@H]2O[C@@]3(C)CC[C@@H]4[C@@H](C)CC[C@@H]([C@H]1C)[C@@]24OO3 |  | 0% (inactive)
CC(=O)Nc1ccc2nc(NC(=O)CS(=O)(=O)c3ccc(F)cc3)sc2c1 |  | 8.18% (inactive)
O=C(NCc1ccc(F)cc1)c1ccc2nc(N3CCCCC3)sc2c1 |  | 16.9% (inactive)
CCS(=O)(=O)c1ncc(N(Cc2ccc(F)cc2)Cc2ccco2)c(C(=O)Nc2cc(C)ccc2C)n1 |  | 6.09% (inactive)
COc1cc2c(cc1OC)CN(C(=O)c1cc(S(=O)(=O)N3CCCCC3)ccc1Cl)CC2 |  | 0% (inactive)
Cc1ccc2nc(CN3CCN(S(=O)(=O)c4ccc(C)c(C)c4)CC3)oc2c1 |  | 5.7% (inactive)
CCCOc1ccc(-c2cccc(NS(=O)(=O)c3ccccc3)c2)nn1 |  | -16.5% (inactive)

SMILES | Potency | activity change, negative = cytotoxic
CCOc1ccc(C(=O)c2cn(Cc3ccccc3OC)c3ccc(F)cc3c2=O)cc1 |  | 22.1% (inactive)
Cc1cccc(-c2ncc(CN3CCC(CO)(CCCc4ccccc4)CC3)cn2)c1 |  | -25.5% (inactive)
COc1ccc(CNC(=O)C2=Cc3cccc(OC)c3OC2)cc1OC |  | 12.4% (inactive)
O=C(CC1Oc2ccccc2NC1=O)NCc1ccc(F)cc1 (configuration not stated) |  | 7.27% (inactive)
O=C(Nc1ccc(-c2nc3cc(NC(=O)c4ccccc4Cl)ccc3o2)cc1)c1ccccc1Cl |  | -9.52% (inactive)
COc1ccc(CNc2nc(NCc3ccc(OC)cc3)c3ncn(C4CCCC4)c3n2)cc1 | 6.51 µM (active) | 
CC(C)Oc1cccc(-c2cnc(N3CCC(C(N)=O)CC3)s2)c1 |  | 16.4% (inactive)
CCOC(=O)c1nc(-c2ccc3c(c2)OCO3)[nH]c1C | 13 µM (active) | 
CC1(Cc2ccccc2C#N)C(=O)Nc2ccc(-c3ccc4[nH]ccc4c3)cc21 (configuration not stated) | 6.51 µM (active) | 
S=C(NCCCc1cnc[nH]1)NCCCN(Cc1ccc(Cl)c(Cl)c1)c1ccc(Br)cn1 | 13 µM (active) | 
COc1ccccc1NC(=O)CN1C(=O)c2ccccc2Sc2ccc(C(=O)N3CCCC3)cc21 |  | 9.84% (inactive)
CC[n+]1cc(C)ccc1/C=C/c1ccc(N(C)C)cc1 | 1.84 µM (active) | 
CCc1ccc2oc(-c3ccc(NC(=O)c4cc5ccccc5o4)cc3)nc2c1 |  | -12.6% (inactive)
CCOCCCNC(=O)c1cn(CC)c2ccc(S(=O)(=O)N3CCc4ccccc4C3)cc2c1=O |  | -12.4% (inactive)
CCn1c2ccccc2c2cc(NC(=O)COc3ccc(C)cc3C)ccc21 |  | -5.72% (inactive)
COc1ccccc1NC(=O)c1sc2nc(C)c(C(=O)Nc3ccc(Cl)cc3)c(-c3ccc(Br)cc3)c2c1N |  | 9.2% (inactive)
CC(=O)N1CCc2cc(S(=O)(=O)NC(Cc3ccccc3)C(=O)NCc3ccc(C)cc3)ccc21 (configuration not stated) |  | 0.414% (inactive)
Cc1cccc(Nc2nc(C)nc(N)c2S(=O)(=O)c2ccccc2)c1 |  | 3.43% (inactive)
CN(C)c1ccc(/C=C/C=C/c2ccnc3ccccc23)cc1 | 5.8 µM (active) | 
COc1ccccc1NC(=O)C1=C(C)Nc2nc3ccccc3n2C1c1cccs1 (configuration not stated) | 3.26 µM (active) | 

Reference: PubChem BioAssay AID1347075 (National Center for Advancing Translational Sciences (NCATS), 2019)
